Drawing on PubChem BioAssay AID2284148 (EPA ToxCast), this text covers AC50 and outcome for two molecules.

The source made the active and inactive calls. Rule for the calls: active = hit-call score of the fitted dose curve at least 0.9, where 1 is the maximum; inactive = score below 0.9.

Sequence of human Cholecystokinin Receptor CCK1 (CCKA) Agonism, CCKAR (gene 886) (P32238 whole entry, looked up): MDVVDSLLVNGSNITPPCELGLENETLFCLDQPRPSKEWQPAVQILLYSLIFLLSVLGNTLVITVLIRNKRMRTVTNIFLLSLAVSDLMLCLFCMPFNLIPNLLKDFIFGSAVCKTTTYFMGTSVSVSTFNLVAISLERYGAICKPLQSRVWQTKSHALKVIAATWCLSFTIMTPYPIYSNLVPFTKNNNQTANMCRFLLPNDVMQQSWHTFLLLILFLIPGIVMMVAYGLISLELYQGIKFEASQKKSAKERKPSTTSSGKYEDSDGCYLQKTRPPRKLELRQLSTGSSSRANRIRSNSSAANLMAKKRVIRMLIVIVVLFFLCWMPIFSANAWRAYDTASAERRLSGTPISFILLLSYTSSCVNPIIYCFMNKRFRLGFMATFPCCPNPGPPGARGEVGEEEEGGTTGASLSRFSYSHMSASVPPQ

The target of this experiment is human Cholecystokinin Receptor CCK1 (CCKA) Agonism, CCKAR (gene 886) (UniProt P32238). Put plainly: ERF_TW_GPCR_hCCKAR: Eurofins (ERF) G Protein-Coupled Receptor (GPCR) Radioligand Binding LeadHunter Assay for human Cholecystokinin Receptor CCK1 (CCKA) Agonism. On the procedure:
ERF_TW_GPCR_hCCKAR is a biochemical, single-readout assay that uses extracted gene-proteins in a cell-free assay. Measurements were taken 1 hour after chemical dosing in a 96-well plate. See CCK1 (CCKA) Human Cholecystokinin GPCR Binding (Antagonist Radioligand) Assay, Panlabs.ERF_TW_GPCR_hCCKAR is an assay component calculated from the ERF_TW_GPCR_hCCKAR assay. It is designed to measure radioligand binding using a type of binding reporter as detected by scintillation counting with radiometry technology.Data from the assay component ERF_TW_GPCR_hCCKAR was analyzed at the assay endpoint, ERF_TW_GPCR_hCCKAR, in the positive analysis fitting direction relative to DMSO as the negative control and baseline of activity. Using a type of binding reporter, loss-of-signal activity can be used to understand changes in binding as they relate to gene CCKAR. To generalize the intended target to other relatable targets, this assay endpoint is annotated to the gpcr intended target family, where the subfamily is cholecystokinin.
1321-N1 (human astrocytoma) stably transfected with a plasmid encoding the human recombinant CCK1 receptor are used to prepare membranes in modified HEPES buffer pH 7.4. A 5 ug aliquot of membrane is incubated with 0.11 nM [125I]CCK-8 for […] at 25C. […] Membranes are filtered and washed, the filters are then counted to determine [125I]CCK-8 specifically bound. […]
One may read the AC50 as the concentration giving half of the maximal activity seen. `O=C(/C=C/c1ccc(O)cc1)CC(=O)/C=C/c1ccc(O)cc1`: the AC50 was 1990 nM (active).
Regarding `CCCCC[C@H](O)CC(=O)CCc1ccc(O)c(OC)c1`, the call was inactive.
